A selection: hits, their analogues and other compounds. The true share with any hit is near 12%.
JMJD2A Tudor – blocks the human JMJD2A Tudor domain; O75164; AlphaScreen JMJD2A-Tudor / H3K4me3 peptide binding; Potency, µM (highest dose often 114 µM), most hits filed as inhibitors; 4.4% of 390,000 active; AID 504339; further: nearly all actives have a fitted effect of over 50% in size
Sfp inh – inhibitors of Bacillus subtilis Sfp phosphopantetheinyl transferase; 3.5% of 310,000 active; Potency, µM, most hits filed as inhibitors; Q9F4F7; Biochemical Sfp PPTase activity, qHTS;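 further: the enzyme is Sfp with the accession as filed and its product quenches rhodamine fluorescence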
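Step 1, compound plus 15 nM Sfp-PPTase, 15 min, room temperature. Step 2, add rhodamine-CoA (5 uM) and BHQ-2-YbbR (12.5 uM). Step 3, read 525/598 nm fluorescence at 0 and 30 min.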
BAZ2B inh – blocks human BAZ2B. Q9UIF8. AlphaScreen BAZ2B-H3K14Ac peptide displacement. Potency, µM (series often up to 114 µM), actives largely listed as inhibitors. 4.4% of 360,000 active. AID 504333; further: nearly all actives have a fitted effect of over 60% in size
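In this displacement format the biotinylated H3(5-23) peptide acetylated at Lys14 serves as ligand at 50 nM, with BAZ2B at 50 nM in PBS pH 7.4 containing 0.01% Tween-20. Donor and acceptor beads are 10 ug/mL final.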
L3MBTL1 inh – L3MBTL1 (human) inhibition; Potency, µM (top dose mostly 57.1 µM), actives largely listed as inhibitors; Q9Y468; AlphaScreen L3MBTL1–H3K9me1 peptide binding; AID 485360; 0.66% of 230,000 active; further: nearly all actives have a fitted effect of over 60% in size
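L3MBTL1 50 nM + b-AHA-H3(1-15)K9me1 75 nM, 30 min RT; compound added, 30 min RT; streptavidin donor/Ni-chelate acceptor beads 10 ug/mL each final, 30 min RT dark; AlphaScreen read.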
HP1b chromo inh – blocks HP1-beta chromodomain binding to methylated histone tails; P83916; AlphaScreen HP1-beta / biotin-H3K9me3 peptide binding; Potency, µM (series often up to 114 µM), most hits filed as inhibitors; 0.56% of 390,000 active; AID 540317; further: nearly all actives have a fitted effect of over 70% in size
Target sequence (P83916 whole entry, looked up): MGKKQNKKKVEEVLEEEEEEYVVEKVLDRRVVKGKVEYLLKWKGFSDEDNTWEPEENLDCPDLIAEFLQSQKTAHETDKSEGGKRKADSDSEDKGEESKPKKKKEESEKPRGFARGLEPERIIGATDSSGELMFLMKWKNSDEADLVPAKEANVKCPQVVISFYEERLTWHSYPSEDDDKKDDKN
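Compound inhibition of the preformed complex between 50 nM HP1-beta and 50 nM biotinylated H3K9me3 peptide was read by AlphaScreen. Buffer was PBS pH 7.4 with 0.01% Tween-20. Incubations ran 30 min at room temperature, with 10 ug/mL donor/acceptor beads.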
G9a block – blocks human histone lysine methyltransferase G9a. G9a H3K9 monomethylation, AlphaScreen, 2 h. Potency, µM (doses to about 102 µM), usual class: inhibitors. AID 504332. 8.8% of 350,000 active. Q96KQ7; further: nearly all actives have a fitted effect of over 75% in size
Target sequence (Q96KQ7 913-1193 limits assumed): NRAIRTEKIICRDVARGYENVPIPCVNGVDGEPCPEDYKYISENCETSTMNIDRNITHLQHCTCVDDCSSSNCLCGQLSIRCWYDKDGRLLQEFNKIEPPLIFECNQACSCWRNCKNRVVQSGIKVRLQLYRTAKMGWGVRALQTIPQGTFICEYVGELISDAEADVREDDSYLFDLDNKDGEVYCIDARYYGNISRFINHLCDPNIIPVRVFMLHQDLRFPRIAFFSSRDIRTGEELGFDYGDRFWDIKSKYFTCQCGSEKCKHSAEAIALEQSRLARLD
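Signal arises when biotinylated H3K9 peptide, once monomethylated, bridges streptavidin donor and antibody-captured acceptor beads. Enzyme at 20 nM was preincubated 15 min with test compounds; peptide 500 nM and SAM 20 uM then reacted for 2 h.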
Large screens that a line does not name were inactive. The call rests on the fitted dose curve; in most records, active means well fitted curve in the direction sought with a large enough effect; inconclusive means small, poorly fitted or top-dose-only effect, or another doubt; inactive means no such curve, though single readings can be large; an effect the other way counts as inactive or inconclusive.

O=C(CC1CCCC1)Nc1cc(S(=O)(=O)N2CCOCC2)ccc1O	HP1b chromo inh inconclusive, G9a block inconclusive (no result: Sfp inh)
CC(C)CNS(=O)(=O)c1ccc(CCC(=O)NCc2ccco2)cc1	Sfp inh 40µM, G9a block inconclusive
CCOC(=O)c1c(NC(=O)Cn2nc(C(F)F)cc2C(F)F)sc(C)c1C	G9a block inconclusive (no result: L3MBTL1 inh)
COc1ccc(C2=Nn3c(nnc3-c3ccccc3OC)SC2)cc1	none (no result: Sfp inh, BAZ2B inh, L3MBTL1 inh, HP1b chromo inh, G9a block)
CCOC(=O)c1c(NC(=O)Nc2ccccc2)sc(C)c1C	G9a block 39.8µM
COc1ccccc1OCC(=O)Nc1ccccn1	G9a block 20µM
Cc1ccc(NC(=O)c2cc3c(=O)n(Cc4cccnc4)ccc3nc2C)cc1F	none (no result: Sfp inh, L3MBTL1 inh)
COc1ccc(N2CCN(S(=O)(=O)c3ccc(OC)c(C(=O)N4CCOCC4)c3)CC2)cc1	G9a block 45µM (no result: L3MBTL1 inh)
CC(C)n1c(-c2ccc(C(C)(C)C)cc2)n[nH]c1=S	JMJD2A Tudor 28µM, G9a block 2.5µM
CCOC(=O)C1CCN(c2nc3c(C)cccn3c(=O)c2/C=C(\C#N)S(=O)(=O)c2ccccc2)CC1	G9a block inconclusive
COc1cccc(N2CCN(c3cnc4ccccc4n3)CC2)c1	Sfp inh 79.4µM
Cc1ccccc1NC(=O)CSC(N)=O	Sfp inh 14µM, G9a block inconclusive
CCc1nn(CC(=O)NCCCN2CCOCC2)c(=O)c2cc3c(OC)cccc3n12	none (no result: Sfp inh, BAZ2B inh, L3MBTL1 inh, G9a block)
CCC(=O)Nc1cc(C(=O)O)ccc1Sc1ccc(Cl)cc1	G9a block inconclusive (no result: L3MBTL1 inh)
O=S(=O)(NCc1ccc(Cl)cc1)c1ccc(Cl)nc1	none
C=CCn1c(CCSCc2ccccc2)n[nH]c1=S	JMJD2A Tudor 15.8µM, G9a block 7.08µM
Cc1ccc(C2(C(F)(F)F)NC(=O)N3CCCN=C3S2)cc1 (stereo not given)	none
CCN(CC)CCN(C(=O)c1ccc([N+](=O)[O-])cc1)c1nc2ccc(OC)cc2s1	G9a block inconclusive (no result: BAZ2B inh, L3MBTL1 inh)
CCOC(=O)CCCCC(=O)c1[nH]c(=O)[nH]c1Cn1cnc2ccccc21	JMJD2A Tudor inconclusive, BAZ2B inh 35µM, G9a block inconclusive
Cc1cc(C)c(S(=O)(=O)Nc2nnc(C3CCCCC3)s2)c(C)c1	G9a block 70.8µM (no result: L3MBTL1 inh)
COc1ccccc1CN1C(=NC(=O)C2CCCCC2)SC2CS(=O)(=O)CC21 (stereo not given)	none (no result: L3MBTL1 inh)
Cc1nc(NS(=O)(=O)c2ccccc2)sc1NC(=O)Nc1ccc(Cl)cc1	JMJD2A Tudor inconclusive, Sfp inh 79.4µM, BAZ2B inh 50.1µM (no result: L3MBTL1 inh)
CCN(C(=O)CCS(=O)(=O)c1cccc2nonc12)c1ccc(C)c(C)c1	G9a block 16µM (no result: L3MBTL1 inh)
O=C(Nc1ccccc1-c1nnc(SCc2ccccc2Cl)o1)c1ccccc1	none
CC1CCN(C(=O)C(=O)Nc2sc3c(c2C(N)=O)CC(C)(C)OC3)CC1	none (no result: L3MBTL1 inh)
Cc1nnc(Nc2ccc(Cl)cc2)s1	G9a block inconclusive (no result: L3MBTL1 inh)
CCOC(=O)C1=C(C)NC2=C(C(=O)c3ccccc32)C1c1ccc(O)cc1 (stereo not given)	JMJD2A Tudor inconclusive, BAZ2B inh inconclusive, G9a block inconclusive
CCC(=O)Nc1ccc(S(=O)(=O)NCc2ccco2)cc1	G9a block 45µM (no result: L3MBTL1 inh)
COC(=O)c1ccc(CNC(=O)c2ccc(COc3ccccc3)cc2)cc1	none
Cc1ccc(/C=N/n2c(-c3ccccn3)n[nH]c2=S)o1	JMJD2A Tudor 5.6µM, Sfp inh 28µM, BAZ2B inh 5µM, L3MBTL1 inh inconclusive, HP1b chromo inh inconclusive, G9a block 3.2µM
Oc1cccc(C=NN=C2c3ccccc3-c3ccccc32)c1	JMJD2A Tudor 45µM, HP1b chromo inh inconclusive (no result: Sfp inh, BAZ2B inh, L3MBTL1 inh, G9a block)
O=C(Nc1ccc(N2CCCC2)c(Cl)c1)c1ccc(Br)o1	JMJD2A Tudor inconclusive, Sfp inh 79µM, BAZ2B inh inconclusive, G9a block 14µM
NS(=O)(=O)c1ccc(CNS(=O)(=O)c2ccc(Cl)nc2)cc1	G9a block 56.2µM
